# From article PMC8384837, “Expanding the binding specificity for RNA recognition by a PUF domain”
# Columns and labels:
# Assay in all cases: yeast three-hybrid, YBZ-1, SC-Leu-His + 0.5 mM 3-AT, 4 days
# Details in all cases: tags: N-Gal4 AD-HA kept; label: inside an RPR1-promoter hybrid RNA with tandem MS2 sites; ssRNA
# PUM1 PUF domain R8-KFP = PUM1 PUF domain R8-KFP (Homo sapiens, UniProt Q14671 828-1176, N1122K;Y1123F;Q1126P)
# Method in brief: (§1)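 The interaction score is the log change in variant frequency from input to selection. Scores were computed in log2 with a pseudocount of 1 for absent variants, using Illumina sequencing of PCR-amplified repeat regions. The input came from four days on SC-Leu and the selection from four days on SC-Leu-His + 0.5 mM 3-AT. The cells were strain YBZ-1 (LexA–MS2 coat fusion, HIS3 reporter) co-expressing Pumilio-1 PUF domain libraries and matching RNA elements from a centromeric plasmid.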
# PUM1 PUF domain R4-DFA = PUM1 PUF domain R4-DFA (Homo sapiens, UniProt Q14671 828-1176, N971D;H972F;Q975A)
# Method in brief: as §1
# PUM1 PUF domain R6-SFR = molecular target: T1, PUM1 PUF domain R6-SFR (Homo sapiens, UniProt Q14671 828-1176, N1043S;Y1044F;Q1047R)
# T1 sequence: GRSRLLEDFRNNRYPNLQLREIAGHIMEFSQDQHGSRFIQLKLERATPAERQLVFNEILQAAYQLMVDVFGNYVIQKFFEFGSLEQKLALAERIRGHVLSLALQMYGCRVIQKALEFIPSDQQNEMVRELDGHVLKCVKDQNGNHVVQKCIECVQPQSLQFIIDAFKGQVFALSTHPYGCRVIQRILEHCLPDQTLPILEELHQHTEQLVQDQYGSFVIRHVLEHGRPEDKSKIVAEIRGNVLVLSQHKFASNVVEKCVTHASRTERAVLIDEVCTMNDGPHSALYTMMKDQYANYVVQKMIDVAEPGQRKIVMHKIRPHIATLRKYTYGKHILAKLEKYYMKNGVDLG
# Method in brief: as §1
# PUM1 PUF domain R5-KWG = PUM1 PUF domain R5-KWG (Homo sapiens, UniProt Q14671 828-1176, C1007K;R1008W;Q1011G)
# Method in brief: as §1
# PUM1 PUF domain R5-RGD = PUM1 PUF domain R5-RGD (Homo sapiens, UniProt Q14671 828-1176, C1007R;R1008G;Q1011D)
# Method in brief: as §1
# PUM1 PUF domain R5-DFW = PUM1 PUF domain R5-DFW (Homo sapiens, UniProt Q14671 828-1176, C1007D;R1008F;Q1011W)
# Method in brief: as §1
# PUM1 PUF domain R3-SLE = PUM1 PUF domain R3-SLE (Homo sapiens, UniProt Q14671 828-1176, C935S;R936L;Q939E)
# Method in brief: as §1
# PUM1 PUF domain R7-GVK = PUM1 PUF domain R7-GVK (Homo sapiens, UniProt Q14671 828-1176, S1079G;N1080V;E1083K)
# Method in brief: as §1
# PUM1 PUF domain R7-GTR = PUM1 PUF domain R7-GTR (Homo sapiens, UniProt Q14671 828-1176, S1079G;N1080T;E1083R)
# Method in brief: as §1
# PUM1 PUF domain R3-DRL = PUM1 PUF domain R3-DRL (Homo sapiens, UniProt Q14671 828-1176, C935D;Q939L)
# Method in brief: as §1
sequence,measurement,setting,value
GGCUAGAACUAGUGGAUCCCCCGGCGCCCGGCGGCUCGAGCCCGGGUAAGCGUAAAUAGUCUGCAUGCCGCCGGGCGCCAUGCCUGCAGGUCGACUCUAGAAAACAUG,binding signal,PUM1 PUF domain R8-KFP,3.9 log2 enrichment (interaction score)
GGCUAGAACUAGUGGAUCCCCCGGCGCCCGGCGGCUCGAGCCCGGGUAAGUGUACAUAGUCUGCAUGCCGCCGGGCGCCAUGCCUGCAGGUCGACUCUAGAAAACAUG,binding signal,PUM1 PUF domain R4-DFA,6.02 log2 enrichment (interaction score)
GGCUAGAACUAGUGGAUCCCCCGGCGCCCGGCGGCUCGAGCCCGGGUAAGUGCAAAUAGUCUGCAUGCCGCCGGGCGCCAUGCCUGCAGGUCGACUCUAGAAAACAUG,binding signal,PUM1 PUF domain R6-SFR,7.11 log2 enrichment (interaction score)
GGCUAGAACUAGUGGAUCCCCCGGCGCCCGGCGGCUCGAGCCCGGGUAAGUGUCAAUAGUCUGCAUGCCGCCGGGCGCCAUGCCUGCAGGUCGACUCUAGAAAACAUG,binding signal,PUM1 PUF domain R5-KWG,4.46 log2 enrichment (interaction score)
same,binding signal,PUM1 PUF domain R5-RGD,3.87 log2 enrichment (interaction score)
same,binding signal,PUM1 PUF domain R5-DFW,2.86 log2 enrichment (interaction score)
GGCUAGAACUAGUGGAUCCCCCGGCGCCCGGCGGCUCGAGCCCGGGUAAGUGUAAGUAGUCUGCAUGCCGCCGGGCGCCAUGCCUGCAGGUCGACUCUAGAAAACAUG,binding signal,PUM1 PUF domain R3-SLE,3.8 log2 enrichment (interaction score)
GGCUAGAACUAGUGGAUCCCCCGGCGCCCGGCGGCUCGAGCCCGGGUAAGUUUAAAUAGUCUGCAUGCCGCCGGGCGCCAUGCCUGCAGGUCGACUCUAGAAAACAUG,binding signal,PUM1 PUF domain R7-GVK,4.74 log2 enrichment (interaction score)
same,binding signal,PUM1 PUF domain R7-GTR,4.38 log2 enrichment (interaction score)
GGCUAGAACUAGUGGAUCCCCCGGCGCCCGGCGGCUCGAGCCCGGGUAAGUGUAAAUAGUCUGCAUGCCGCCGGGCGCCAUGCCUGCAGGUCGACUCUAGAAAACAUG,binding signal,PUM1 PUF domain R3-DRL,3.71 log2 enrichment (interaction score)
same,binding signal,PUM1 PUF domain R4-DFA,2.78 log2 enrichment (interaction score)
same,binding signal,PUM1 PUF domain R6-SFR,6.56 log2 enrichment (interaction score)
same,binding signal,PUM1 PUF domain R8-KFP,4.88 log2 enrichment (interaction score)
